Results on 40 compounds are retold here after PubChem BioAssay (Tox21).

Unmarked numbers belong to inactive results. Calls of active or inactive are those of the source. The call rests on the fitted dose curve; in most records, active means well fitted cell-killing curve with a large enough effect in the repeat runs; inconclusive means weak or mixed curves, or effect the other way; inactive means flat fitted curve, though single readings scatter.
On the % scale 0 is the no-effect control and ±100 the full control effect.

This assay is described as follows: qHTS assay to identify small molecule HDAC inhibitors - cell viability counter screen (AID 1259365). Further: nearly all actives have a fitted effect of over 50% in size. Conditions: HCT-116 viability, CellTiter-Glo ATP luminescence, 2 h; series mostly up to 92.4 µM. The source says: U.S. Tox21 Program National Center for Advancing Translational Sciences [NCATS] NIH Chemical Genomics Center [NCGC] U.S. Environmental Protection Agency [EPA] National Institutes of Environmental Health Sciences [NIEHS] National Toxicology Program [NTP] U.S. Food and Drug Administration [FDA] Tox21 Assay Overview: Histone deacetylases (HDACs) are a group of epigenetic enzymes that regulate gene expression by histone deacetylation. HDACs are capable of introducing epigenetic modifications and such aberrations contribute to the onset and progression of several human diseases, thus making HDACs a popular therapeutic target. For identifying endogenous class I/II HDAC inhibitors a homogenous, luminogenic HDAC I/II cell based assay was used to measure the relative activity of class I and II HDACs from cells. Wild type HCT-116 cells were used to screen Tox21 compound libraries for identifying class I/II HDAC inhibitors.
Tox21 Assay Protocol Summary: HCT-116 cells were dispensed at 1,500 per well in 5uL of culture medium into white solid bottom 1536-well plates (Greiner Bio-One, Monroe, NC) using a Multidrop Combi (Thermo Scientific, Waltham, MA) dispenser. The assay plates were incubated at 37 C and 5% CO2 for an overnight, and then 23nL of compounds dissolved in DMSO and positive control were transferred using a Pintool station (Wako, San Diego, CA). The assay plates were incubated at 37C and 5% CO2 for 2hr. After compound treatment, 4uL of CellTiter-Glo reagent (Promega Corporation, Madison, WI) was added to each well of the assay plates using Flying Reagent Dispenser (FRD, Aurora Discovery, San Diego, CA) and incubated the assay plates at room temperature for 30min. The luminescence signal was quantified using a ViewLux plate reader (Perkin Elmer, Shelton, CT).
(In general: qHTS replaces the single test concentration by a dilution series.)
In the case of `COc1cc(OC)nc(O[C@H](C(=O)O)C(OC)(c2ccccc2)c2ccccc2)n1`, the result was inactive.
The same measure, in the same setting: with `CC1=C(C(=O)O)N2C(=O)[C@@H](NC(=O)[C@H](N)c3ccccc3)[C@H]2SC1` the entry was “inactive”.
`N[C@@H](Cc1ccc(O)cc1)C(=O)O`: the activity change, negative = cytotoxicity was 0.0609% [at 8.39 µM].
With `CCOC(CN1CCN(CC(C)C(=O)c2ccccc2)CC1)c1ccccc1` (stereo not given), the activity change, negative = cytotoxicity is -3.08% [at 19 µM].
Regarding `CCc1occc(=O)c1O`, the compound was called inactive.
The same measure, in the same setting: with `CC(=O)Nc1ccc(OC(=O)c2ccccc2OC(C)=O)cc1` the entry was “inactive”; with `CCCC(CC)c1ccccc1` (stereo not given), “inactive”.
Turning to `CC1(C)Oc2ccc(C#N)cc2[C@@H](N2CCCC2=O)[C@@H]1O`, the compound was classed as inactive.
Same read-out and setting: with `CCCCCc1cccc(=O)o1` the entry was “inactive”.
Still for that read-out and setting: for `CC(=O)OC1CCCCC1C(C)(C)C` (stereo not given) the value was “inactive”.
On the same count and under the same terms, with `C#CCN[C@@H]1CCc2ccccc21` the entry was “inactive”; with `C[C@H]1[C@@H](c2ccccc2)NC(=O)N1C`, “inactive”.
Take `C=Cc1ccc(C(C)(C)C)cc1`: the compound was classed as inactive.
The same measure, in the same setting: for `CCOc1cccc(N)c1` the value was “inactive”; for `CCCCC1CCC(O)CC1` (stereo not given), “inactive”.
Same read-out and setting: for `CC(N)CCCC(C)(C)O` (stereo not given) the value was “inactive”; for `NCCOCCN`, “inactive”.
On the same count and under the same terms, for `CC(O)COC(C)(C)C` (stereo not given) the value was “inactive”.
On to `ONc1ccccc1`, for which the compound was classed as inactive.
On the same count and under the same terms, for `O=C(O)c1cc2ccccc2nc1C(=O)O` the value was “inactive”.
Same read-out and setting: for `CC(=O)O[C@H]1C[C@@H]2CC[C@@]1(C)C2(C)C` the value was “inactive”.
Still for that read-out and setting: with `OC[C@@H](O)C(O)[C@@H](O)CO` (stereo not given in full) the entry was “inactive”; with `OCC1CCC(CO)CC1` (stereo not given), “inactive”.
`CC1(C)CC(OC(=O)CCCCCCCCC(=O)OC2CC(C)(C)NC(C)(C)C2)CC(C)(C)N1`: the activity change, negative = cytotoxicity is -7.5% [at 19 µM].
As for `O=NN(CCCl)C(=O)NC1CCCCC1`, the call was inactive.
The same measure, in the same setting: with `CC(C)COC(=O)c1ccccc1` the entry was “inactive”.
`COC(C)(OC)OC`: the call was inactive.
Still for that read-out and setting: for `CC(=O)O[Si](C)(OC(C)=O)OC(C)=O` the value was “inactive”.
Same read-out and setting: with `CC(C)=CCC/C(C)=C/COC=O` the entry was “inactive”; with `Cc1ccccc1C(N)=O`, “inactive”; with `Cc1c(C(=O)c2c[nH]n(C)c2=O)ccc(S(C)(=O)=O)c1C1=NOCC1`, “inactive”.
Same read-out and setting: for `Cc1cc(C)c(C(=O)O)c(C)c1` the value was “inactive”.
On to `CN(C)CCCO[C@@H]1[C@H]2OC(C)(C)O[C@H]2O[C@@H]1C(O)CO` (stereo not given in full), for which the call was inactive.
Same read-out and setting: for `CC(C)C1OCCN1CCOC(=O)NCCCCCCNC(=O)OCCN1CCOC1C(C)C` (stereo not given) the value was “inactive”.
Same read-out and setting: for `OCCN1CCOCC1` the value was “inactive”.
With `O=C1c2ccccc2C(=O)c2cc(Cl)ccc21`, the activity change, negative = cytotoxicity is 6.08% [at 8.39 µM].
Consider `CCCCCC(C)O` (stereo not given), for which the result was inactive.
The same measure, in the same setting: for `C/C(CC(C)C)=N\O` the value was “inactive”; for `CCC(=O)Oc1ccc2c(c1)CC[C@@H]1[C@@H]2CC[C@@]2(C)[C@H]1C[C@@H](OC(=O)CC)[C@@H]2OC(=O)CC`, “inactive”.
With `COc1cc(/C=C/C(N)=O)cc(OC)c1OC`, the outcome was inactive.
